The values that follow come from PubChem BioAssay AID372 (MTDP, 2006).

Hit rate of the full screen: of about 100,000 compounds, about 770 (0.77%) were called active. Rule as the data show it: active = inhibition above about 50%; inactive = the rest. The entries come from a sample that favours actives as a whole.

The assay deals with Gag-Pol polyprotein (Human immunodeficiency virus type 1 group M subtype B (isolate HXB2)) (UniProt P04585). The assay is described as follows: RNase H inhibition, HIV 1 Gag Pol polyprotein, FRET biochemical assay, screening (AID 372). The following applies: HIV-1 RT RNase H, FRET RNA/DNA substrate fluorescence; at 10 µM; hits give high values.
Consider `O=C(NN1C(=O)c2ccc(C(=O)c3ccc4c(c3)C(=O)N(NC(=O)c3ccncc3)C4=O)cc2C1=O)c1ccncc1`, for which the inhibition is 0% (inactive).

On to `O=C1S/C(=C/c2ccc3c(c2)OCO3)C(=O)N1CN1CCCC1`, for which the inhibition was 10% (inactive).

Turning to `COc1ccc(C(=O)NC(=S)Nc2cc(-c3nc4ccccc4s3)ccc2Cl)cc1`, the inhibition was 50% (active).

For `S=C(NCc1ccccc1)N/N=C/c1cccc(OCc2ccccc2)c1`, the inhibition is 12% (inactive).

Turning to `CCOc1ccc(N2C(=O)/C(=C/c3ccc(N(CC)CC)o3)C(=O)NC2=S)cc1`, the inhibition was 21% (inactive).

As to `Cc1cc(C)n(C(=O)C(C)N2C(=O)c3ccccc3C2=O)n1` (stereo not drawn), the inhibition was 43% (inactive).

Regarding `N#Cc1c(N)c(C#N)c(-c2ccco2)c2c1CCCC2`, the inhibition was 4% (inactive).

For `Cc1cccc(-n2c(C)cc(/C=N/NC(N)=O)c2C)c1`, the inhibition is 29% (inactive).

On to `CCC(=O)Nc1ccc2nc(SCC(=O)Nc3ccc(C(C)=O)cc3)sc2c1`, for which the inhibition was 14% (inactive).

As to `COc1cc(/C=C/c2nc3ccccc3c(=O)n2-c2cccc([N+](=O)[O-])c2)ccc1O`, the inhibition is 61% (active).

As to `CCOC(=O)c1ccc(-c2ccc(/C=N/O)o2)cc1`, the inhibition is 0% (inactive).

With `CC(C)(C)c1ccc(C(=O)NCCSc2ccc(Cl)cc2)cc1`, the inhibition was 19% (inactive).

On to `Cc1cc(NC(=O)c2ccc(I)cc2)ccc1NC(=O)c1ccccc1`, for which the inhibition was 50% (active).

As for `Cn1c(-c2ccc(-c3nc4cnccc4n3C)cc2)nc2cnccc21`, the inhibition was 70% (active).

Take `COc1cccc(-c2csc(/C(C#N)=C\Nc3cc(OC)c(Cl)cc3OC)n2)c1`: the inhibition was 16% (inactive).

For `O=S(=O)(Nc1ccc(Nc2ccccc2)cc1)c1ccc2ccccc2c1`, the inhibition is 0% (inactive).

For `COC(=O)c1ccc(COc2ccc3c(c2)oc(=O)c2cc(OC)ccc23)cc1`, the inhibition was 59% (active).

Regarding `COc1ccc(N2C(=O)/C(=C/c3cccn3-c3ccc(Br)cc3)C(=O)NC2=S)cc1`, the inhibition is 29% (inactive).

Turning to `O=C(O)c1ccc(Nc2ccnc3cc(Cl)ccc23)cc1`, the inhibition was 3% (inactive).

For the compound `O=C1NC(=S)S/C1=C\c1ccc(OS(=O)(=O)c2cccc([N+](=O)[O-])c2)cc1`, the inhibition is 31% (inactive).

On to `COc1ccc(C)cc1NC(=O)C(=O)NCc1ccc(Cl)cc1`, for which the inhibition is 44% (inactive).

Turning to `Cc1ccc(C(=O)NC(=S)Nc2c(C)cccc2C)cc1`, the inhibition was 53% (active).

In the case of `C=C(C)C(C)(C#CCN1CCOCC1)OC(C)=O` (stereo not drawn), the inhibition was 56% (active).

Consider `COc1cc(/C=C2\SC(=S)N(NC(=O)c3ccccc3Br)C2=O)ccc1O`, for which the inhibition was 18% (inactive).

In the case of `CCOc1cc(/C=C2\SC(=S)N(C)C2=O)ccc1O`, the inhibition was 22% (inactive).

Turning to `CCC(=S)/C=C1\Sc2ccc(OC)cc2N1CCCS(=O)(=O)O`, the inhibition was 11% (inactive).

For the compound `CCN1C(=O)/C(=C\c2cc(OC)ccc2O)SC1=S`, the inhibition is 24% (inactive).

`COc1ccc(C(=O)NC(=S)Nc2ccc3oc(-c4ccccc4Cl)nc3c2)cc1OC`: the inhibition is 14% (inactive).

As for `CCOc1ccc(N2C(=O)CSC2=S)cc1`, the inhibition is 0% (inactive).

Turning to `O=C(c1ccc(I)cc1)N1CCOCC1`, the inhibition was 0% (inactive).

`O=[N+]([O-])c1ccc(OCCCCN2CCOCC2)cc1`: the inhibition was 9% (inactive).

For `Cc1ccc(/C=C/C(=O)Nc2ncc(Cc3cc(Cl)ccc3Cl)s2)cc1`, the inhibition is 24% (inactive).

As for `O=C(Nc1ccc(-c2nc(-c3ccccc3)c3cc(NC(=O)c4cccs4)ccc3n2)cc1)c1cccs1`, the inhibition is 52% (active).

Regarding `O=C(Nc1ccc(F)cc1)c1sc2cc(Cl)ccc2c1Cl`, the inhibition is 6% (inactive).

`COc1ccccc1CC(=O)Nc1nccs1`: the inhibition is 14% (inactive).

As to `Cc1ccc2c(c1)-c1c(ssc1=S)C(C)(C)N2C(=O)c1ccco1`, the inhibition is 48% (inactive).

With `COc1ccc(OC)c(/C=C2\SC(N3CCCCCC3)=NC2=O)c1`, the inhibition was 11% (inactive).

As to `Cc1ccccc1/C=N/NC(=O)Nc1ccccc1`, the inhibition is 16% (inactive).

On to `COc1ccc(OC)c(N(CC(=O)NCC(C)C)S(C)(=O)=O)c1`, for which the inhibition is 0% (inactive).

Turning to `COc1cc(/C=C2\SC(=S)NC2=O)cc(Br)c1OC(=O)c1ccccc1`, the inhibition was 58% (active).

As to `Cc1ccc(-c2nc3ccccc3[nH]2)cc1NC(=O)c1cc2ccccc2o1`, the inhibition was 8% (inactive).

Regarding `CCC(C)NC(=O)CSCc1ccccc1Cl` (stereo not drawn), the inhibition is 0% (inactive).

With `CC(=O)c1cccc(-c2ccc(/C=C3\C(=O)NC(=O)C(C#N)=C3C)o2)c1`, the inhibition was 43% (inactive).

Turning to `Cc1cc(/C=C2/SC(=S)NC2=O)c(C)n1-c1ccc(Cl)c(Cl)c1`, the inhibition was 53% (active).

With `COc1ccc(/C=C/C(=O)NC(=S)Nc2ccc(S(=O)(=O)N=C(N)N)cc2)cc1`, the inhibition is 57% (active).

As for `Cc1ccc(C(=O)Oc2ccc(Cl)cc2C)cc1`, the inhibition was 2% (inactive).

Turning to `O=[N+]([O-])c1ccc(N2CCCC2)c(C(F)(F)F)c1`, the inhibition was 21% (inactive).

Take `CCCCN1C(=O)c2cccc3c(Cl)ccc1c23`: the inhibition was 44% (inactive).

Consider `COc1cccc(NC(=O)Nc2nnc(-c3ccccc3I)s2)c1`, for which the inhibition is 0% (inactive).

As to `COc1cc([N+](=O)[O-])ccc1NC(=O)c1ccccc1`, the inhibition is 16% (inactive).

As for `COc1ccc(/C(O)=C2/C(=O)C(=O)N(CCCCCC(=O)O)C2c2ccc([N+](=O)[O-])cc2)cc1` (stereo not drawn), the inhibition is 6% (inactive).

`O=C(Nc1cccc(Cl)c1)OCCOc1ccccc1`: the inhibition is 48% (inactive).

Take `COc1cc(/C=N\NC(=O)CSc2nc3ccccc3o2)ccc1O`: the inhibition is 25% (inactive).

Regarding `O=C(Nc1ccccc1NC(=O)c1ccccc1)c1ccccc1`, the inhibition is 0% (inactive).

Consider `CCOC(=O)c1ccc(-c2ccc(/C=C3\C(=O)N(c4ccc(S(N)(=O)=O)cc4)N=C3C)o2)cc1`, for which the inhibition is 36% (inactive).

For `Cc1ccc(C)c(NS(=O)(=O)c2cc(Cl)ccc2Cl)c1`, the inhibition is 47% (inactive).

Regarding `N#C/C(=C\c1ccc(I)o1)c1ccccc1`, the inhibition is 41% (inactive).

As for `Cc1cccc(-n2c(CCN3C(=O)c4ccccc4C3=O)nc3ccccc3c2=O)n1`, the inhibition is 14% (inactive).

Turning to `CC1=NNC(=O)/C1=C\c1cn(-c2ccccc2)nc1-c1ccc(Br)cc1`, the inhibition is 14% (inactive).

Consider `COc1cc(/C=C2/SC(=S)NC2=O)cc(Cl)c1OS(=O)(=O)c1ccc(C)cc1`, for which the inhibition is 54% (active).

On to `O=c1oc(/C=C\c2ccccc2)nc2ccc(Cc3ccc4nc(/C=C\c5ccccc5)oc(=O)c4c3)cc12`, for which the inhibition is 7% (inactive).

For the compound `CC(C)OC(=O)c1ccc(NC(=O)c2ccc(Br)cc2)cc1`, the inhibition is 11% (inactive).

For `O=C(NC(=S)Nc1ccc2oc(-c3ccc(F)cc3)nc2c1)c1ccc(Cl)cc1`, the inhibition was 0% (inactive).

As to `CCOc1ccc(C(=O)NC(=S)Nc2ccc(Cl)c(-c3nc4ccc(C)cc4o3)c2)cc1Cl`, the inhibition is 18% (inactive).

Take `O=C(NC(=S)Nc1ccc(-c2nc3ccccc3s2)cc1)c1cccc(F)c1`: the inhibition was 34% (inactive).

For `Cc1ccc(OCC(=O)Nc2cc(C(F)(F)F)cc(C(F)(F)F)c2)cc1C`, the inhibition was 0% (inactive).

`O=C(O)c1ccc(Oc2ccc3c(c2)C(=O)N(c2ccc([N+](=O)[O-])cc2)C3=O)cc1`: the inhibition is 3% (inactive).

On to `CNC(=S)N/N=C/c1cccc(OCc2ccccc2F)c1`, for which the inhibition is 52% (active).

As for `CC(C)c1ccc(/C=C/C(=O)NC(=S)Nc2ccc(S(=O)(=O)N=C(N)N)cc2)cc1`, the inhibition is 41% (inactive).

In the case of `CC(=O)N/N=C/c1ccc(-c2ccc([N+](=O)[O-])cc2Br)o1`, the inhibition was 13% (inactive).

For the compound `N#CC(C#N)=Cc1cn(-c2ccccc2)nc1-c1cc2ccccc2oc1=O`, the inhibition is 56% (active).

For `COc1ccc(/C=N/NC(=O)CN2CCSCC2)c(C)c1C`, the inhibition is 7% (inactive).

For `CCc1ccc(C=Nn2c(-c3ccc(Cl)cc3)n[nH]c2=S)cc1`, the inhibition is 3% (inactive).

In the case of `CCn1c2ccccc2c2cc(NC(=O)COc3ccccc3Cl)ccc21`, the inhibition is 7% (inactive).

In the case of `Cc1cc2c(cc1C)CN(c1cccc(C(=O)N/N=C/c3ccc(O)c(O)c3)c1)C2`, the inhibition is 62% (active).

For `CCc1ccc(OCCCCCCN2CCOCC2)cc1`, the inhibition was 8% (inactive).

On to `Cc1ccc(Cl)cc1NC(=O)CN(CCc1ccccc1)S(=O)(=O)c1ccccc1`, for which the inhibition was 16% (inactive).

With `NC1=NC(=O)/C(=C/c2cccc(OS(=O)(=O)c3ccc4ccccc4c3)c2)S1`, the inhibition is 50% (active).

In the case of `NC1=NC(=O)/C(=C/c2ccc(OC(=O)c3ccc(Cl)c(Cl)c3)cc2)S1`, the inhibition was 18% (inactive).

With `O=C(COc1ccccc1)Nc1ccc(-c2nc3cc(Cl)ccc3o2)cc1`, the inhibition is 23% (inactive).

Take `O=C(Nc1ccc2oc(-c3ccccc3)nc2c1)c1ccc(-c2ccc([N+](=O)[O-])cc2)o1`: the inhibition was 54% (active).

Turning to `O=C1NC(=S)S/C1=C/c1cc(Br)ccc1O`, the inhibition is 24% (inactive).

As for `O=C(CC1SC(=Nc2ccccc2)N(c2ccccc2)C1=O)Nc1ccccc1` (stereo not drawn), the inhibition was 58% (active).

For `Cc1ccc(C(=O)OCC(=O)c2ccc(Br)cc2)cc1[N+](=O)[O-]`, the inhibition is 0% (inactive).

Take `COc1ccc(S(=O)(=O)n2nnc3ccccc32)cc1OC`: the inhibition was 2% (inactive).

Turning to `COC(=O)c1cccc(NC(=O)COc2ccc(Br)c(C)c2)c1`, the inhibition is 3% (inactive).

With `O=C1C=CC(=O)C(c2cccc(C(F)(F)F)c2)=C1`, the inhibition was 71% (active).

Consider `CCOCCOC(=O)C1=C(C)NC2=C(C(=O)CCC2)C1c1ccc(CC)cc1` (stereo not drawn), for which the inhibition is 12% (inactive).

For the compound `O=C(Nc1ccc(O)c(-c2nc3ccccc3o2)c1)c1ccc(F)cc1`, the inhibition was 6% (inactive).

In the case of `CC(C)(C)c1nnc(-c2cccc([N+](=O)[O-])c2)o1`, the inhibition is 8% (inactive).

In the case of `CCc1ccc(/C=C2/SC(=S)N(CCC(=O)O)C2=O)cc1`, the inhibition was 8% (inactive).

For `CCOC(=O)C1=C(C)N=c2s/c(=C\c3ccc(OC)c(Br)c3)c(=O)n2C1c1ccccc1Cl` (stereo not drawn), the inhibition was 29% (inactive).

For the compound `O=C(Nc1cccc(C(F)(F)F)c1)c1cc([N+](=O)[O-])ccc1Cl`, the inhibition was 7% (inactive).
